Usually AC50 stands for the concentration at which the activity in the assay is half-maximal.

Outcome and AC50 data for 28 compounds are collected here from PubChem BioAssay (EPA / NIEHS).

“And” between values parts separate entries of the source, which are not always exact repeats. Equal values may be shown once. Inconclusive results are not listed. Where a structure was tested more than once in an assay, its records may differ in their call. The source made the active and inactive calls. How the source made its calls, unless noted: active means hit-call score of the fitted dose curve at least 0.9, where 1 is the maximum; inconclusive means response in the unintended direction; inactive means score below 0.9.

Assay [1] is described as follows: CCTE_Shafer_MEA_acute_AB: CCTE's Alamar Blue Assay for Cytotoxicity in the Neural Acute Assay, Shafer Lab (AID 2284069).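 Further: active compounds lower the viability signal compared with DMSO wells.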 The essentials: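 Resazurin reduction (CellTiter Blue, 1:6 in fresh medium) read at ex 544/em 590 nm marks viability loss relative to DMSO. Cells: primary rat cortical neuron networks on microelectrode arrays, treated after baseline recording at 13 or 15 days in vitro.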

Assay [2] is described as follows: CCTE_Shafer_MEA_acute_LDH: CCTE's Lactate Dehydrogenase Assay for Cytotoxicity in the Neural Acute Assay, Shafer Lab (AID 2284086).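 Further: active means LDH release rises above DMSO vehicle level.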 The essentials:
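Released lactate dehydrogenase, read at 490 nm, indicated cytotoxicity after acute 40-min compound treatment of rat cortical neuron networks grown on 48-well MEA plates.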

Assay [3] is described as follows: CCTE_Shafer_MEA_dev_AB: CCTE's Alamar Blue Assay for Cytotoxicity in the Neural Network Formation Assay, Shafer Lab (AID 2284083).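 Further: resazurin reduction fluorescence as viability of cultured neurons; twelve days of exposure from plating with re-dosing on DIV 5 and 9.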 An outline of the steps: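 Resazurin fluorescence, relative to DMSO, gauges viability after twelve days of exposure that began at plating of rat cortical neurons (1.5 x 10^5 cells/well, 48-well MEA); treatment renewed with full medium exchange on DIV 5 and 9.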
(Alamar Blue is a resazurin reagent that responds to reducing activity.)

A short description of assay [4]: CCTE_Shafer_MEA_dev_mutual_information_norm: CCTE's Neural Network Formation Assay for Mutual Information Normalization, Shafer Lab (AID 2284091; active means hit-call score of the fitted dose curve at least 0.9, where 1 is the maximum; inactive means score below 0.9;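 on AC50: mutual information between electrodes summarised as area under curve across four recording days; potency is for a decrease in mutual information relative to DMSO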). An outline of the steps: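 Rat cortical cultures, 48-well MEA, continuous exposure DIV 0–12 with full media/compound change DIV 5 and 9. Readout: inter-electrode mutual information, AxIS adaptive spike detection; AUC across DIV 5/7/9/12 recordings; DMSO baseline, negative fitting direction.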

Assay [5] can be described thus: IUF_NPC1b_proliferation_BrdU_72hr: Leibniz Research Institute for Environmental Medicine (IUF) 72-hour Neural Progenitor Cell Bromodeoxyuridine (BrdU) Proliferation Assay (NPC1b) (AID 2284207; active means hit-call score of the fitted dose curve at least 0.9, where 1 is the maximum; inactive means score below 0.9). An outline of the steps:
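hNPC spheres (primary, GW 16-19 fetal cortex), single sphere/well, EGF+FGF medium; 72 h compound, no renewal; BrdU pulse last 16 h; luminescent ELISA; activity vs DMSO baseline; growth-factor withdrawal as positive control.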

Assay [6] in a line: IUF_NPC1a_proliferation_area_72hr: Leibniz Research Institute for Environmental Medicine (IUF) 72-hour Neural Progenitor Cell Proliferation Area Assay (NPC1a) (AID 2284208; active means hit-call score of the fitted dose curve at least 0.9, where 1 is the maximum; inactive means score below 0.9). The essentials: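 Single 0.25–0.35 mm human fetal neural progenitor spheres in proliferation medium with EGF and FGF, exposed 72 h from plating without renewal at 37C, pH 7.2-7.6. Sphere area growth measured by automated phase-contrast imaging, relative to DMSO.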

A short description of assay [7]: CCTE_Shafer_MEA_dev_LDH: CCTE's Lactate Dehydrogenase Assay for Cytotoxicity in the Neural Network Formation Assay, Shafer Lab (AID 2284068).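 Further: exposure for twelve days from plating with re-dosing on DIV 5 and 9.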 An outline of the steps: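 Primary rat cortical neurons were cultured on PEI-coated MEA plates and exposed from plating through day 12, with compound renewed at medium changes on DIV 5 and 9. LDH activity was read spectrophotometrically; loss of signal versus DMSO indicates reduced viability.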

The nature of assay [8]: UKN2_HCS_IMR90_neural_migration: University of Konstanz (UKN) Leist Lab Neural Crest Cell Migration Assay in human induced IMR90 Pluripotent Stem Cells (UKN2) (AID 2284204; active means hit-call score of the fitted dose curve at least 0.9, where 1 is the maximum; inactive means score below 0.9). Conditions: actives raise or lower the signal. An outline of the steps: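 iPSC-derived IMR90 neural crest cells on PLO/laminin/fibronectin were seeded around silicone stoppers; after stopper removal, migration in N2-S medium with EGF and FGF ran 24 h before 24 h chemical exposure. Calcein-AM/Hoechst high-content imaging; bidirectional fit versus DMSO.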

Turning to `C[N+](C)(C)CC1CO1` (stereo unspecified), the result in assay [1] and in assay [2] was inactive.

Regarding `O=P(OCCCl)(OCCCl)OCCCl`, the compound was called inactive in assay [1], in assay [3], in assay [2], in assay [4], in assay [5] and in assay [6].

Take `CCCCCOC(=O)c1ccccc1C(=O)OCCCCC`: the outcome in assay [1] was inactive.

In the case of `OCCOCCO`, the result in assay [4], in assay [5] and in assay [6] was inactive.

For `Cc1cc(N=Nc2ccccc2C)ccc1N`, the result in assay [1] and in assay [2] was inactive.

As to `O=Cc1ccco1`, the compound was classed as inactive in assay [1] and in assay [2].

Consider `ClCCOCCCl`, for which the compound was called inactive in assay [1] and in assay [2].

Turning to `CC(C)(O)c1cnn2c(-c3ccc(F)c(-c4c(F)cccc4C#N)c3)cnc2n1`, the compound was classed as inactive in assay [1], in assay [3] and in assay [2]. In addition, in assay [4], the AC50 is 0.191 µM (active).

Take `CC(C)(C)C(O)(CCc1ccc(Cl)cc1)Cn1cncn1` (stereo unspecified): the call in assay [7], in assay [1], in assay [3], in assay [2], in assay [5] and in assay [6] was inactive. Moreover, the concentration at half-maximal activity (AC50) in assay [4] was 2.24 µM (active).

Take `O=[N+]([O-])C(Br)(CO)CO`: the half-maximal activity concentration (AC50) in assay [1] was 26.9 µM (active).

For `CCNS(=O)(=O)C(F)(F)C(F)(F)C(F)(F)C(F)(F)C(F)(F)C(F)(F)C(F)(F)C(F)(F)F`, the half-maximal activity concentration (AC50) in assay [7] is 8.58 µM (active) and 4.41 µM (active); in assay [3], 15 µM (active) and 7.67 µM (active); in assay [4], 2.98 µM (active) and 2.72 µM (active).

For `O=[N+]([O-])c1ccc(Oc2ccc(Cl)cc2Cl)cc1`, the compound was called inactive in assay [1].

With `O=C(Oc1ccc(Br)cc1)N1CCN2CCC1CC2`, the result in assay [2] was inactive.

As for `c1ccc(N=Nc2ccccc2)cc1`, the compound was called inactive in assay [1] and in assay [2].

In the case of `COP(=S)(OC)SCN1C(=O)c2ccccc2C1=O`, the AC50 in assay [7] is 28.9 µM (active); in assay [3] it was 31.7 µM (active); in assay [4], 22.7 µM (active); in assay [5] it was 0.499 µM (active). Further, the call in assay [7], in assay [3], in assay [4], in assay [8] and in assay [6] was inactive.

Take `C1=Cc2cccc3cccc1c23`: the result in assay [7], in assay [3] and in assay [4] was inactive.

For `Clc1ccc(C(c2ccc(Cl)cc2)C(Cl)(Cl)Cl)cc1`, the half-maximal activity concentration (AC50) in assay [7] is 4.07 µM (active) and 6.5 µM (active); in assay [3] it was 3.88 µM (active) and 8.94 µM (active); in assay [4], 971 nM (active) and 2.52 µM (active). For the same compound, the compound was classed as inactive in assay [1] and in assay [2].

For `CNC(=O)Oc1cccc2c1OC(C)(C)C2`, the concentration at half-maximal activity (AC50) in assay [7] and in assay [3] was 49.6 µM (active) in each case. Besides, the compound was called inactive in assay [7], in assay [3], in assay [4], in assay [8], in assay [5] and in assay [6].

For the compound `Cc1ccc(N)c(N)c1`, the call in assay [1] and in assay [2] was inactive.

In the case of `ClC1=C(Cl)C2(Cl)C3C(Cl)C=CC3C1(Cl)C2(Cl)Cl` (stereo unspecified), the results for the AC50 in assay [7], in assay [3] and in assay [4] were 2.98 µM (active), 0.937 µM (active) and 1.52 µM (active), respectively. The result in assay [1] and in assay [2] was inactive.

`N#CC(Br)Br`: the outcome in assay [1] and in assay [2] was inactive.

As for `CN(C)[C@@H]1C(=O)C(C(N)=O)=C(O)[C@@]2(O)C(=O)C3=C(O)c4c(O)cccc4[C@@](C)(O)[C@H]3C[C@@H]12`, the result in assay [7], in assay [3] and in assay [4] was inactive.

As to `c1ccc(NNc2ccccc2)cc1`, the outcome in assay [1] was inactive.

In the case of `CCC(C)c1ccc(O)cc1` (stereo unspecified), the call in assay [1] and in assay [2] was inactive.

Regarding `CCCCCCCCn1sccc1=O`, the compound was called inactive in assay [1] and in assay [2].

For the compound `CCN(CC)CCO`, the call in assay [1] and in assay [2] was inactive.

For the compound `CC(C)(OOC(C)(C)c1ccccc1)c1ccccc1`, the call in assay [1] and in assay [2] was inactive.

For `CC(C)COC(=O)c1ccccc1C(=O)OCC(C)C`, the AC50 in assay [7] was 23.6 µM (active); in assay [3], 24.8 µM (active); in assay [4], 22.2 µM (active). Moreover, the outcome in assay [1], in assay [2], in assay [8], in assay [5] and in assay [6] was inactive.
